Records with an inconclusive call do not appear. The source made the active and inactive calls. Unless noted, the call rests on the fitted dose curve; in most records, active means well fitted curve in the direction sought with a large enough effect; inconclusive means small, poorly fitted or top-dose-only effect, or another doubt; inactive means no such curve, though single readings can be large; an effect the other way counts as inactive or inconclusive.
How the values were obtained:
[1] = S16 Schwann cell PMP22 intronic element firefly luciferase assay (AID 624032); further: nearly all actives have a fitted effect of over 30% in size; further: potency means the concentration at half of the fitted maximal effect
Method in brief: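 Rat S16 Schwann cells stably carrying firefly luciferase driven by a PMP22 intronic element, in 10% FBS, treated 24 h at 37 C. ONE-Glo luminescence normalized to PTC124 control and DMSO (0%); curves classed by r2, magnitude and activity.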

[2] = S16 Schwann cell PMP22 intronic element beta-lactamase assay (AID 624044; calls by dose curve; further: nearly all actives have a fitted effect of over 15% in size; further: potency means the concentration at half of the fitted maximal effect); conditions: S16 rat Schwann cells, PMP22 element beta-lactamase FRET, 24 h; ratio activity, negative = inhibition: at 38.3 µM (top of the series)
Method in brief: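 Beta-lactamase reporter under a PMP22 intronic regulatory element in stable S16 rat Schwann cells; 24 h compound exposure. 460 nm blue signal normalized between DMSO (0%) and potassium clavulanate, with 535 nm FRET tracking viability; curves classed by r2 and response.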

[3] = molecular target: Glutaminase kidney isoform, mitochondrial (Homo sapiens) (UniProt O94925); assay: qHTS for Inhibitors of Glutaminase (GLS): LOPAC Validation (AID 624146);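 further: glutamate product detected by oxidase and peroxidase coupled Amplex red fluorescence gain; nearly all actives have a fitted effect of over 60% in size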
Chain of Glutaminase kidney isoform, mitochondrial (Homo sapiens) (O94925 whole entry, looked up, canonical isoform): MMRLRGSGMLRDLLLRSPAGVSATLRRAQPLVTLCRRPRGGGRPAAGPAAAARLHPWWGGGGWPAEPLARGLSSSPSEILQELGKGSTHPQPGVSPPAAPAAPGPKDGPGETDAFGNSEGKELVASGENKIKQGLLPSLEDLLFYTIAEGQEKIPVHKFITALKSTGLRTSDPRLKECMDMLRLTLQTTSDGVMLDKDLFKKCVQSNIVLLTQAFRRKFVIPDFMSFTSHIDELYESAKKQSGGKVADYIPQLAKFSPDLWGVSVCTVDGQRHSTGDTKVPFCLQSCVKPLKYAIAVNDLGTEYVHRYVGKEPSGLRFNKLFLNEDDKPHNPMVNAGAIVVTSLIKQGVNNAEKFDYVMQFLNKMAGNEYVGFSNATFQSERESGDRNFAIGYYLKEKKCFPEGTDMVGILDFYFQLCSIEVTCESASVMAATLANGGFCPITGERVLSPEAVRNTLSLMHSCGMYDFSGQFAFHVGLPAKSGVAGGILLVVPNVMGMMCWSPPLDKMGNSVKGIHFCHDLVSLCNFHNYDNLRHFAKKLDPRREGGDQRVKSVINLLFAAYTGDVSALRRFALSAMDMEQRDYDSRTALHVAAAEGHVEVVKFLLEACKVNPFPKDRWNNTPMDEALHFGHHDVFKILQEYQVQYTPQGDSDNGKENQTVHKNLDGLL
Method in brief: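 hKGA; 45 mM KH2PO4 pH 8.2 + 0.02% Tween-20; cpd via pin tool; 1 mM Gln soln; GluOx/HRP/Amplex Red; RT 30 min; fluor. t0 & final.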

[4] = qHTS of Trypanosoma Brucei Inhibitors: LOPAC Validation (AID 624147)
Method in brief: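 T. brucei PYK with substrate was exposed to pin-transferred compounds across a concentration series, then started with 130 uM ADP (final). After 45 min at room temperature, Kinase-Glo Plus luminescence was read, normalized and curve-fitted.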

[5] = molecular target: Glucagon-like peptide 1 receptor (Homo sapiens) (UniProt P43220); assay: qHTS of GLP-1 Receptor Agonists: LOPAC Validation (AID 624148);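 further: higher luminescence signal means agonism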
Chain of Glucagon-like peptide 1 receptor (Homo sapiens) (P43220 whole entry, looked up): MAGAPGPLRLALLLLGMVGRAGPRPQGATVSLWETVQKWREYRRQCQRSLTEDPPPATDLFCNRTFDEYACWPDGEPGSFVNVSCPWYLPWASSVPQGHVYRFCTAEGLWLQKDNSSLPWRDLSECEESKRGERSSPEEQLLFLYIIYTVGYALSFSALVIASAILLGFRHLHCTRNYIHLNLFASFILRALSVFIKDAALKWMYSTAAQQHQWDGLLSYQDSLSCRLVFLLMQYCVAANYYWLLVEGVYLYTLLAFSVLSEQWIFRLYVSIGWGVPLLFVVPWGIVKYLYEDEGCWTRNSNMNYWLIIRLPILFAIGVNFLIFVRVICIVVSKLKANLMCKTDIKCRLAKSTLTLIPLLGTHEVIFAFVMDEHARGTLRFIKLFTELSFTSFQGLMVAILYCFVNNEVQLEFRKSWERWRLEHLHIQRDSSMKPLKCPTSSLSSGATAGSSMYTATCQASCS
Method in brief: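 HEK293 cells stably co-expressing GLP-1R and a cAMP-responsive luciferase reporter, plated 12 hours before compound, then incubated 4-6 hr at 37 deg C. Luminescence read 12 min after detection reagent.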

[6] = qHTS of Nrf2 Activators: LOPAC Validation (AID 624149)
Method in brief: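 Luciferase signal from ARE activation, read with Steady-Glo after 30 min at room temperature. Compounds were pin-transferred onto AREc32_Fluc cells (1000/well, OPTI-MEM/5% FBS, seeded overnight) and left 24 hr at 37 deg C.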

[7] = HTS Assay for Allosteric Antagonists of the Human D2 Dopamine Receptor: Hit Validation in HTRF (AID 624455);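 further: stable D1 dopamine receptor cell line scored for blocking the D1 response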
Method in brief: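 Inhibition of the D1-mediated response was measured by HTRF. Cells used were a line stably expressing the D1 dopamine receptor.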

Measured: Potency

CN1C2CCC1CC(OC(=O)c1c[nH]c3ccccc13)C2 (stereo unspecified)
inactive: all assays above

C[C@]12CC[C@@H]3c4ccc(O)cc4CC[C@H]3[C@@H]1CC[C@@H]2O
not listed: [2]
inactive: all other assays above

CCCOC(C(=O)OC1CCN(C)CC1)(c1ccccc1)c1ccccc1
inactive: [1] | [2]

O=C(O)c1cc2cc(Cc3cccnc3)ccc2o1
inactive: all assays above

C[C@@H](CN(C)C)CN1c2ccccc2Sc2ccccc21
inactive: [1] | [2]

N[C@H](CO)C(=O)O
not listed: [2]
inactive: all other assays above

CNCCC=C1c2ccccc2CCc2ccccc21
active: [1] 11.4 µM
not listed: [2]
inactive: all other assays above

CCCn1c(=O)[nH]c(=O)c2[nH]cnc21
inactive: all assays above

CCN(CC)CCOc1ccc(C(O)(Cc2ccc(Cl)cc2)c2ccc(C)cc2)cc1 (stereo unspecified)
inactive: [2]

O=C1OC(c2ccc(O)cc2)(c2ccc(O)cc2)c2ccccc21
inactive: [2]
active: [1] 25.6 µM

COc1cccc2c1C(=O)c1c(O)c3c(c(O)c1C2=O)C[C@@](O)(C(C)=O)C[C@@H]3O[C@H]1C[C@H](N)[C@H](O)[C@H](C)O1
inactive: [1]
active: [2] 0.126 µM

CC(=O)c1ccc2c(c1)N(CCCN1CCC(CCO)CC1)c1ccccc1S2
inactive: [2]

COC(=O)[C@H]1[C@H]2C[C@H]3c4[nH]c5ccccc5c4CCN3C[C@H]2CC[C@@H]1O
not listed: [3]
inactive: all other assays above

O=C1OCCN1/N=C/c1ccc([N+](=O)[O-])o1
inactive: [2]

NC(=NCCCCCCN=C(N)/N=C(\N)Nc1ccc(Cl)cc1)/N=C(\N)Nc1ccc(Cl)cc1
inactive: [2]

CCN(CC)CCOC(=O)C(c1ccccc1)C1CCCCC1 (stereo unspecified)
inactive: [1] | [2]

CCCCCCc1ccc(O)cc1O
inactive: [1] | [2]

CCCCCCCCCCOCC(O)CN (stereo unspecified)
inactive: [2]

CN=C(NC#N)NCCSCc1csc(N=C(N)N)n1
inactive: [2]

CCCCCC=CCC=CCCCCCCCC(=O)OCC
inactive: [1] | [2]

N[C@@H](Cc1cnc[nH]1)C(=O)O
inactive: all assays above

Clc1ccc2c(c1)CCc1cccnc1C2=C1CCNCC1
inactive: [2]

C1CCc2nnnn2CC1
not listed: [7]
inactive: all other assays above

O=C1CCC(c2ccc(-n3ccnc3)cc2)=NN1
inactive: all assays above

CCCCCCCCCCCCCCCC[N+](C)(C)CC
active: [1] 14.4 µM | [2] 22.4 µM

c1ccc(-c2ccc(C(c3ccccc3)n3ccnc3)cc2)cc1 (stereo unspecified)
inactive: [2]

C[N+]1(CCCCC[N+]2(C)CCCC2)CCCC1
not listed: [2]
inactive: all other assays above

CCOc1ccc2nc3cc(N)ccc3c(N)c2c1
inactive: [2]
